The list is not random: actives were taken first. Their share in the collection is about 1.1%.
HTT cytoprotect = protects HTT-Q103 PC12 cells, measured by ATP; PC12 HTT-Q103 induced, cytoprotection, ATP luminescence, 40 h; Potency, µM (titrated, usually from 56.4 µM), for inactives: cytoprotection (ATP increase), hits mostly activators; actives 0.14% (n = 230,000); also: potency is read from the fitted curve at half-maximal effect; % of control where 0% means no effect; nearly all actives have a fitted effect of over 45% in size
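Rat PC12, Q103 Htt exon1-GFP fusion, ecdysone promoter; tebufenozide inducer 100 nM final; compound titration; qHTS, 1500 cells/well; ATPlite luminescent read.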
HTT aggregate = reduces HttQ103-GFP aggregates in PC12 cells; PC12 HttQ103-GFP aggregates, Acumen cytometry, 40 h; Potency, µM (highest dose often 46.1 µM), for the others: at the highest dose activity change, negative = inhibition, usual class: inhibitors; actives 1.1% (n = 220,000); AID 1688; also: potency is read from the fitted curve at half-maximal effect; % is scaled to controls: 0 for no effect and ±100 for the full control effect; nearly all actives have a fitted effect of over 60% in size
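Using laser scanning cytometry, GFP-positive aggregates were counted after lysis of PC12 cells induced with 100 nM tebufenozide to express HTT exon 1 Q103–GFP. Compounds were tested in titration.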
Lamin A splicing = changes lamin A minigene splicing in HeLa cells. AID 1487. HeLa LMNA splicing GFP/RFP minigene ratio, 48 h. actives 0.01% (n = 200,000). Potency, µM (top dose mostly 46.1 µM), without a hit: at the top dose ratio change, negative = inhibition, hits mostly inhibitors; active = well fitted inhibition curve with a large enough effect in the signal ratio, with a control signal flat, not every such curve was filed as active; inconclusive = small, poorly fitted or top-dose-only effect, or effect the other way, or a change in a side signal; the % refers to the signal ratio; also: potency is read from the fitted curve at half-maximal effect; % is scaled to controls: 0 for no effect and ±100 for the full control effect
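S3 HeLa cells stably expressing lamin A-EGFP splicing minigene plus DsRed2, 600 cells/well, 48 h compound exposure at 37C. Laser-scanning cytometry; analysed as GFP (500-530 nm)/RFP (575-640 nm) total intensity ratio; 0.5% DMSO vehicle.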
MBNL1 CUG block = blocks human MBNL1 binding to CUG repeat RNA; Q9NR56; TR-FRET MBNL1-His/biotin-(CUG)12 binding, 665/545 ratio; Potency, µM (top dose mostly 57.5 µM), inactives show at the highest dose activity change, negative = inhibition, actives largely listed as inhibitors; actives 0.036% (n = 280,000); AID 2675; active = well fitted inhibition curve with a large enough effect in the signal ratio, with a control signal flat, not every such curve was filed as active; inconclusive = small, poorly fitted or top-dose-only effect, or effect the other way, or a change in a side signal; inactive = no such curve, though single readings can be large or run the other way; the % refers to the signal ratio; also: potency is read from the fitted curve at half-maximal effect; % is scaled to controls: 0 for no effect and ±100 for the full control effect
Target sequence (Q9NR56 whole entry, looked up): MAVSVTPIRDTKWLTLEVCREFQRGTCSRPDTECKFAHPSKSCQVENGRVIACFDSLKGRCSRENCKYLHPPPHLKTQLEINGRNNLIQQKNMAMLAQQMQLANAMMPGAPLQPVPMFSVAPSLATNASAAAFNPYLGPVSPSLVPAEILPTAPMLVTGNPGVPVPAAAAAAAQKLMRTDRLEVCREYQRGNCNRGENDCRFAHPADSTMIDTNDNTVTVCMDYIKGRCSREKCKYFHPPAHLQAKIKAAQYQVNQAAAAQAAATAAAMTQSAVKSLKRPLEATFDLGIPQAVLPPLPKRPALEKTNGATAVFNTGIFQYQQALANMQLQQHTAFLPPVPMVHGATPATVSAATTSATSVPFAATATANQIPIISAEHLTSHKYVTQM
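Compounds (final 92 nM to 58 uM) are added to His-tagged MBNL1 and biotin-(CUG)12, then terbium anti-His antibody and streptavidin-XL665 (5 nM final). After 60 min at room temperature, the 665/545 nm ratio is read.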
CBFb-RUNX1 inh = blocks binding between human CBF-beta and RUNX1; 230,000 tested, under 10 active; Potency, µM (titrated, usually from 59.8 µM), without a hit: at the highest dose activity, negative = inhibition, usual class: inhibitors; AlphaScreen CBFb-His/RUNX1-biotin binding, biochemical; also: % of control where 0% means no effect
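Room-temperature protein-protein interaction test with 30 nM each of His-tagged CBF-beta and biotinylated RUNX1, 15 min with compound, then 90 min with nickel plus streptavidin beads. Signal read in AlphaScreen mode.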
NPSR antagonist = blocks cAMP signaling of the human neuropeptide S receptor; Potency, µM (doses to about 38.3 µM), without a hit: top-dose activity change, negative = inhibition, most hits filed as inhibitors; AID 1461; actives 1% (n = 220,000); CHO-NPSR cells, cAMP TR-FRET, antagonist mode; also: potency is read from the fitted curve at half-maximal effect; % is scaled to controls: 0 for no effect and ±100 for the full control effect; nearly all actives have a fitted effect of over 50% in size
Target sequence (Q6W5P4 whole entry, looked up): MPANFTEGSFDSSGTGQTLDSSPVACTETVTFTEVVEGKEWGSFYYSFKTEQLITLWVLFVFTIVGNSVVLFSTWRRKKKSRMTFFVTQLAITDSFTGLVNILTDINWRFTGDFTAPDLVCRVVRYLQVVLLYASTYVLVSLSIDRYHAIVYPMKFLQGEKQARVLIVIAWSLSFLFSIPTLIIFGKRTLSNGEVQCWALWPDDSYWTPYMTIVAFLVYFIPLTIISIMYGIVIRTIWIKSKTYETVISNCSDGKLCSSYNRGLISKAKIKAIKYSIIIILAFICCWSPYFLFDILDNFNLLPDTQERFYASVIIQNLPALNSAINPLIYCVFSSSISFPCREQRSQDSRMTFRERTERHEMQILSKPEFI
* marks the source's active call; other numbers are inactive results; ? = inconclusive; . = not tested or not shown; ! = not active in a repeat; [ ] = another dose, or the depositor's remark. Unless noted, calls follow the shape of the dose curve; as a rule, active = well fitted curve in the direction sought with a large enough effect; inconclusive = small, poorly fitted or top-dose-only effect, or another doubt; inactive = no such curve, though single readings can be large; an effect the other way counts as inactive or inconclusive.

SMILES	HTT cytoprotect	HTT aggregate	Lamin A splicing	MBNL1 CUG block	CBFb-RUNX1 inh	NPSR antagonist
N#CC(C#N)=c1ccc2c(c1)N1C3=C(CCCC3)CC3CCCCC31N=2 (configuration not stated)	6.5%[10 µM]	-0.3%	5.1%	7.3%	-12.6%	12.6µM*
N#C/C(=C\c1cc([N+](=O)[O-])ccc1Cl)C(N)=O	1.26µM*	6.5%	?	.	8.3%	-5.4%
O=C1/C(=N\S(=O)(=O)c2cccs2)C([n+]2ccccc2)=C([O-])c2ccccc21	2.2%[10 µM]	-38.6%[9.22 µM]	.	?	2.4%	-10.6%
CN1C(=O)C2(C(C#N)=C(N)N(c3cc(Cl)cc(Cl)c3)C3=C2C(=O)CCC3)c2ccccc21 (configuration not stated)	-0.2%	4.3%	-3.5%	-4.0%	-0.5%	-9.8%[46.1 µM]
O=C(OCn1ncc(Cl)c(Cl)c1=O)c1ccccc1Cl	2.9%	?	?	292.3%	0.3%	5.01µM*
CCCCC1=CC2=C(c3ccco3)C(=O)C(C)(OC(=O)c3ccc(OC)cc3)C(=O)C2=CN1C1CCCCC1 (configuration not stated)	10.2%[10 µM]	-18.6%[9.22 µM]	15.4%[9.22 µM]	49.4%	-3.4%[13.1 µM]	10µM*
OC(COc1ccc2cc(Br)ccc2c1)CN1CCCC1 (configuration not stated)	-28.3%[0.074 µM]	-22.3%	29.2%	21.1%	10.0%	?
Cc1ccc(-c2cn3c(n2)sc2cc(C(=O)NCCC4=CCCCC4)ccc23)c(C)c1	.	.	-0.1%[46 µM]	.	.	.
Cc1cccc(-n2c(SCC(=O)N3CC(=O)Nc4ccccc43)nc3ccccc3c2=O)c1C	0.891µM*	?	?	1.5%	-15.2%	-11.3%
Oc1ccc(Br)cc1-c1nc2cnccn2c1NC1CCCC1	15.1%	20µM*	?	19.4%	4.0%	-15.0%[46.1 µM]
O=C(CS(=O)(=O)c1cccc2nsnc12)NCc1ccccc1	.	.	3.1%[46 µM]	.	.	.
CCOc1cnn(-c2cc(Oc3ccc(C)cc3)ncn2)c(=O)c1Cl	-0.7%[10 µM]	3.8%	6.7%	?	-0.9%	-12.8%[46.1 µM]
CSc1cccc(NC(=O)/C=C/c2cccc(Cl)c2)c1	.	15.8µM*	?	-9.1%	-4.5%	-31.4%
CC1(C)O[C@@H]2C[C@H]3[C@@H]4CCC5=CC(=O)C=C[C@]5(C)[C@H]4C(O)C[C@]3(C)[C@]2(C(=O)CO)O1 (some centres not stated)	10.3%	11.0%	.	.	.	.
OC(CN1c2ccccc2Sc2ccccc21)Cn1nnc2ccccc21 (configuration not stated)	10.4%[10 µM]	?	?	4.5%	-3.6%	-18.7%[46.1 µM]
CCCCC/C(C=O)=C/c1ccccc1	-9.4%	-6.7%	?	.	.	.
COC(=O)c1c(-c2cccc3ccccc23)csc1NC(=O)Cc1ccc(OC)c(OC)c1	3.2%[10 µM]	12.6µM*	?	2.5%	-11.5%	-15.5%[46.1 µM]
Cn1c(=O)oc2cc(S(=O)(=O)Nc3ccc4c(c3)OCCO4)ccc21	-9.5%	35.5µM*	?	-5.5%	-3.4%	-5.4%[46.1 µM]
COc1ccc(N/C=C2/CCCCC2=O)cc1	20µM*	5.9%	28.8%	?	5.9%	3.1%[46.1 µM]
O=[N+]([O-])c1ccc2ncnc(Nc3ccc4c(c3)OCCO4)c2c1	-62.4%	14.1µM*	.	.	-19.2%	-19.1%
O=[N+]([O-])c1cccc(S(=O)(=O)N2CCN(S(=O)(=O)N3CCCCCC3)CC2)c1	.	.	.	-1.3%	.	.
CC1OC(OC2CCC3(C)C(CCC4C3CC(O)C3(C)C(C5=CC(=O)OC5)CCC43O)C2)CC(O)C1OC1CC(O)C(OC2CC(O)C(OC3OC(CO)C(O)C(O)C3O)C(C)O2)C(C)O1 (configuration not stated)	18.2%	-10.2%	.	.	5.9%	.
COc1ccc(CN(C)CC(=O)Nc2ccccc2-c2ccccc2)c(OC)c1	10.0%[10 µM]	20µM*	?	-1.7%	0.6%	-56.3%
O=C(Nc1ccc(Cc2ccncc2)cc1)c1ccc(S(=O)(=O)N2CCCC2)cc1	.	11.2µM*	?	-0.3%	3.1%	3.1%
CCS(=O)(=O)N1Cc2ccccc2CC1C(=O)Nc1ncc(C)s1 (configuration not stated)	-47.8%	-12.9%	?	-1.8%	-16.0%	-1.3%
SMILES	HTT cytoprotect	HTT aggregate	Lamin A splicing	MBNL1 CUG block	CBFb-RUNX1 inh	NPSR antagonist
C=CCOc1c(Cl)cc(CNc2ccc(N(C)C)cc2)cc1OC	?	-2.3%	?	?	-0.7%	5.01µM*
NC(=O)C1CCN(CCC(=O)Nc2ccc(Br)cc2)CC1	0.112µM*	.	?	?	-4.1%	-28.6%[46.1 µM]
CCOC(=O)c1sc(=NC(=O)c2ccc(C)cc2)n(C)c1C	-78.1%	-11.8%	?	117.5%	4.5%	?
COc1ccc(C(=O)OCC(=O)Nc2ccc(Cl)c(C(F)(F)F)c2)c(OC)c1OC	9.3%[10 µM]	-0.1%	?	-3.0%	2.4%	8.0%
Cc1ccc2c(n1)sc1c(-c3ccccc3)c(C#N)c(N)nc12	-60.6%	12.6µM*	2.8%	6.6%	4.7%	-19.9%[46.1 µM]
CC1CC(C)CN(S(=O)(=O)c2ccc(C(=O)Nc3nnc(-c4cccs4)o3)cc2)C1 (configuration not stated)	-71.4%	7.94µM*	?	8.0%	-2.2%	-8.5%[46.1 µM]
CN(C)C1C(=O)C(C(N)=O)=C(O)[C@@]2(O)C(=O)C3=C(O)c4c(O)ccc(Cl)c4[C@@H](O)C3C[C@@H]12 (some centres not stated)	.	.	-18.0%	?	1.0%	3.8%[46.1 µM]
Cc1ccc(NC(=O)CN2C(=O)CCc3ccccc32)cc1C	.	.	0.3%[46 µM]	.	.	.
O=C(Sc1cccc2cccnc12)c1ccc(F)cc1	19.5%[10 µM]	10µM*	?	13.2%	.	?
O=S(=O)(O)n1ccnc1 (tested in a mixture with another compound)	-13.5%[10 µM]	.	.	.	.	.
CC(=O)N1c2ccc(S(=O)(=O)NCc3ccc(Cl)cc3)cc2CC1C (configuration not stated)	.	.	-4.6%[46 µM]	.	.	.
COc1ccc(Nc2ccc3c(c2)=NC2(CCCCC2)[N+]=3[O-])cc1	-107.4%	?	?	?	?	?
Cc1ccc(C)c(NC(=O)N2CCN(C(=O)c3nsc4ccccc34)CC2)c1	.	.	-6.3%[46 µM]	.	.	.
COc1cccc(-c2nnc(NC(=O)c3ccc(S(=O)(=O)N4CC(C)OC(C)C4)cc3)o2)c1 (configuration not stated)	-32.5%[10 µM]	3.98µM*	?	-4.7%	1.0%	-14.8%[46.1 µM]
O=C(CN1C(=O)C2CCCCC2C1=O)Nc1nc(-c2ccccn2)cs1 (configuration not stated)	12.6%	11.2µM*	?	0.1%	.	-17.8%[46.1 µM]
Cc1cccc(C(=O)N2CCN(c3ccc(C(F)(F)F)cn3)CC2)c1C	-3.4%	15.8µM*	?	6.1%	1.9%	-10.8%[46.1 µM]
COc1ccc(Nc2nc(-c3cccc(OC)c3O)nc3ccccc23)cc1	.	.	.	4.7%	.	.
CNC(=O)CSc1nnc(NC(=O)Nc2ccccc2)s1	.	.	4.3%[46 µM]	.	.	.
